Screen size: about 52,000 compounds; about 4,300 (8.3%) were called active. This is one part of a sample in which actives are shown more often than they occur. No stated cut-off is given here; in the data, active means survival mostly below about 52% (no sharp cut-off); inactive means mostly above about 56%.
What follows are compounds tested on DeltatarO mutant (assay: S. aureus survival, RN4220 and DeltatarO strains – OD600, teichoic acid synthesis inhibitors, primary screen (AID 463173)). Conditions: S. aureus RN4220 wild type/DeltatarO growth, OD600, 18 h, stronger effect = lower value, screened at 18.75 µg/mL (by protocol).

SMILES | survival
Cc1ccc(-c2nn(CCC(=O)Nc3ccc(Cl)c(Cl)c3)c(=O)c3ccccc23)cc1 | 53% (inactive)
CCN(C(=O)Cn1cc(C(=O)c2ccc(F)cc2)c(=O)c2ccc(C)nc21)c1cccc(C)c1 | 71% (inactive)
Cc1cccc(NC(=O)Cn2c(=O)oc3cc(S(=O)(=O)NC4CCCC4)ccc32)c1 | 82% (inactive)
CCN1C(C(=O)c2ccccc2)=C(OC(=O)C(C)C)c2ccccc2S1(=O)=O | 67% (inactive)
CC1CCN(c2nn3c(=O)c(C(=O)NCCc4ccccc4)cnc3s2)CC1 | 95% (inactive)
COc1ccc(CNc2nc(-c3ccc(Cl)cc3)cc(C(F)(F)F)n2)cc1 | 29% (active)
CCc1ccc2oc(-c3ccc(C)c(NC(=O)/C=C/c4ccco4)c3)nc2c1 | 83% (inactive)
CCOC(=O)c1ccc(N2C(=O)c3n[nH]c(-c4ccco4)c3C2c2ccc(O)c(OCC)c2)cc1 (configuration not stated) | 69% (inactive)
CCCN(CCC)C(=O)Cn1c(=O)n(-c2ccc(CC)cc2)c(=O)c2c3c(sc21)CCC3 | 110% (inactive)
Cc1ccc(NC(=O)CN2C(=O)CCSc3ccc(S(=O)(=O)N4CCCC4)cc32)cc1 | 86% (inactive)
CCOC(=O)c1cnc2cc(F)c(F)cc2c1Nc1ccccc1O | 156% (inactive)
COc1ccc(OC)c(NC(=O)COCc2cc(-c3ccc(F)cc3)on2)c1 | 93% (inactive)
COc1ccccc1/C=C/c1nc(C#N)c(NCCc2ccccc2)o1 | 71% (inactive)
CCC(=O)N1c2ccccc2CC1C(=O)NCc1ccc(CC)cc1 (configuration not stated) | 100% (inactive)
O=C(CS(=O)(=O)Cc1ccccc1)Nc1ccc2c(c1)OCO2 | 69% (inactive)
Cc1ccc(CNC(=O)C(=O)NCC(c2cccs2)S(=O)(=O)c2ccc(C)cc2)cc1 (configuration not stated) | 98% (inactive)
CCOc1ccc(CCNCc2c(C(=O)O)c(C)n(Cc3ccccc3F)c2C)cc1 | 82% (inactive)
Cc1ccc(-c2cnc(NCc3ccc(C(C)C)cc3)n2C)cc1 | -4% (active)
COc1ccc(S(=O)(=O)N2CCN(Cc3ccc4c(c3)OCO4)CC2)cc1OC | 43% (active)
Cc1ccc2nc(Cl)c3cc(C(=O)NCCCN4CCC(C)CC4)sc3c2c1 | 125% (inactive)
CSc1ccccc1-c1nnc(NC(=O)c2ccc3c(c2)OCCO3)o1 | 119% (inactive)
O=S(=O)(Nc1ccccn1)c1cccs1 | 83% (inactive)
O=C(NC1CCCC1)c1ccc2c(c1)N(Cc1ccc(F)cc1)C(=O)c1ccccc1S2 | 81% (inactive)
Cc1ccc(CNC(=O)CN(c2ccc(C(C)C)cc2)S(=O)(=O)c2c(C)n[nH]c2C)cc1 | 43% (active)
COc1cccc(-c2cc(C(F)(F)F)nc(-n3nc(C)c(Br)c3C)n2)c1 | 41% (active)

SMILES | survival
Cn1nc(-c2ccccc2)c(-c2ccccc2)c(C(=O)Nc2ccc(S(N)(=O)=O)cc2)c1=O | 49% (active)
COC(=O)c1ccc2c(=O)n(CCCCCC(=O)NCCc3ccc(Cl)cc3)c(=O)[nH]c2c1 | 52% (active)
O=C(Nc1cccc2cccnc12)c1ccccc1[N+](=O)[O-] | 68% (inactive)
COc1ccc(N(CC(=O)Nc2cccc(C(C)=O)c2)S(=O)(=O)c2ccccc2)c(OC)c1 | 48% (active)
CCc1nnc(SCc2ccc(F)cc2Cl)c2cc3sccc3n12 | 80% (inactive)
COc1ccc(NC(=O)CSc2oc(-c3ccc(F)cc3)nc2S(=O)(=O)c2ccc(C)cc2)c(OC)c1 | 61% (inactive)
CCOc1ccc(C(=O)c2oc3ccccc3c2NC(=O)c2cc(=O)c3ccc(C)cc3o2)cc1 | 134% (inactive)
COc1cccc(N2CCN(C(=O)c3ccc4nc(N5CCC(C)CC5)sc4c3)CC2)c1 | 62% (inactive)
Cc1nn(-c2ccccc2)c2sc(C(=O)N(CC(=O)NC3CCCC3)C3CC3)cc12 | 78% (inactive)
CC(C)(C)C1CCc2c(sc(NC(=O)c3ccncc3)c2C(=O)Nc2ccccc2Cl)C1 (configuration not stated) | 71% (inactive)
COc1ccc(C(=O)NCCSc2c[nH]c3ccccc23)cc1OC | 76% (inactive)
O=C1NC(=O)C2C3c4ccccc4C(c4ccccc43)C12 (configuration not stated) | 98% (inactive)
CC1=C(c2ccc(C)c(C)c2)S(=O)(=O)N(Cc2ccc(C(=O)NCc3cccc(C)c3)cc2)C1=O | 77% (inactive)
COc1ccc(-c2nc(C)c(CCNC(=O)C(=O)Nc3ccccc3OC)s2)cc1 | 89% (inactive)
COCCCNC(=O)CSc1nc2cc(OC)c(OC)cc2c2nc(-c3ccccc3)nn12 | 78% (inactive)
Cc1nc2nc(SCC(=O)NCc3ccccc3)nn2c(C)c1Cc1ccccc1 | 8% (active)
CCc1ccc(NC(=O)Cn2c(=O)n(CCCC(=O)NCc3ccc4c(c3)OCO4)c(=O)c3ccccc32)cc1 | 93% (active)
CCCCOC(=O)c1cccc(NC(=O)/C=C/c2ccccc2Cl)c1 | 14% (active)
COC(=O)c1cnn2c(C(F)(F)F)cc(-c3ccccc3)nc12 | 68% (inactive)
O=S(=O)(N1CCCCC1)N1CCN(c2ccc(F)cc2)CC1 | 65% (active)
Cc1ccc(NC(=O)c2cc(S(=O)(=O)NC3CCCCC3)ccc2F)cc1Cl | -5% (active)
COc1ccccc1CNC(=O)C1CCN(S(=O)(=O)c2c(C)noc2/C=C/c2c(C)cc(C)cc2C)CC1 | 79% (inactive)
Cc1ccc(CNC(=O)CCCN2C(=O)COc3ccc(C)cc32)cc1 | 85% (inactive)
Cc1cc2c(cc3c(SCC(=O)Nc4ccc(Cl)cc4F)nncn32)o1 | 36% (active)
CCC(Sc1nc2ccccc2c2nc(-c3ccccc3)nn12)C(=O)Nc1cccc(OC)c1 (configuration not stated) | 94% (inactive)

SMILES | survival
Cc1nc(-c2cccc(S(=O)(=O)N3CCC(C(=O)NCc4ccccc4)CC3)c2)no1 | 109% (inactive)
CCOC(=O)c1c(C)[nH]c(C)c1S(=O)(=O)NCC(=O)N1CCN(c2ccccc2F)CC1 | 76% (inactive)
O=C(CSc1cn(CC(=O)N2CCOCC2)c2ccccc12)Nc1ccccc1C(F)(F)F | 65% (inactive)
CSc1cccc(NC(=O)N2CCN(S(=O)(=O)c3ccc4c(ccn4C)c3)CC2)c1 | 58% (inactive)
COc1ccc(NC(=O)c2nc(SCc3ccccc3F)ncc2Cl)cc1 | 73% (inactive)
CN1CCC(OC(=O)c2ccc(Cl)cc2Cl)CC1 | 101% (inactive)
CC(C)(C)c1ccc(-c2nc3cc(NC(=O)c4cccc(Br)c4)ccc3o2)cc1 | 73% (inactive)
COc1ccc(C(=O)OCc2cc(=O)n3nc(-c4cccs4)sc3n2)cc1 | 60% (inactive)
CCc1nc2ccccc2n1CC(C)C(=O)O (configuration not stated) | 96% (inactive)
COc1cc(NC(=O)CC2C(=O)N(c3ccc(Cl)cc3)C(=O)N2Cc2cccs2)cc(OC)c1 (configuration not stated) | 85% (inactive)
Cc1ccc(NC(=O)CSc2nc3c(oc4ccccc43)c(=O)n2-c2ccc(F)cc2)c(C)c1 | 67% (inactive)
CCCCSc1nnc2[nH]c(=O)cc(C)n12 | 99% (inactive)
COc1ccc2c(c1)c1c(c(=O)n(CCc3ccccc3)c(=O)n1Cc1cccc(Cl)c1)n2C | 76% (inactive)
Cc1ccc(NC(=O)c2c3c(nc4ccccc24)C(=O)N(C2CCCCC2)C3)cc1F | 102% (inactive)
COc1cccc(CNC(=O)CN2C(=O)COc3ccc(S(=O)(=O)N4CCOCC4)cc32)c1 | 94% (inactive)
N#C/C(=C\Nc1ccccc1O)c1nc2ccccc2o1 | 1% (active)
O=C(c1ccc2c(c1)N(Cc1ccc(Cl)cc1)C(=O)c1ccccc1S2(=O)=O)N1CCCCCC1 | 64% (inactive)
Cc1ccc(C)c(N2CCN(C(=O)c3cc(C)nc4c3c(C)nn4-c3ccccc3)CC2)c1 | 126% (inactive)
CCOc1ccc(NC(=O)c2cc(S(=O)(=O)N3CCC(C)CC3)cn2C)cc1 | 112% (inactive)
CN(C)c1ccc(C(CNC(=O)c2ccccc2)N2CCc3ccccc32)cc1 (configuration not stated) | 115% (inactive)
O=C1C2C3C=CC(C3)C2C(=O)N1CCN1CCN(S(=O)(=O)c2ccc(Br)cc2)CC1 (configuration not stated) | 60% (inactive)
COc1ccccc1N(CC(=O)NCCSCc1ccccc1)S(=O)(=O)c1ccc(C)cc1 | 41% (active)
COc1ccccc1CNC(=O)C1CCN(S(=O)(=O)c2ccc3c(c2)CCCN3C(C)=O)CC1 | 83% (inactive)
O=C(C1CCC(Cn2c(=O)c3sccc3n(Cc3cccc(F)c3)c2=O)CC1)N1CCCCC1 (configuration not stated) | 92% (inactive)
Cc1ccc(-c2nnn(CC(=O)N(CC(=O)NCCC(C)C)c3ccc(F)cc3)n2)cc1 | 41% (active)

SMILES | survival
O=C(Nc1ccc(F)c(Cl)c1)C1CCCN(c2ncnc3onc(-c4ccc(F)cc4)c23)C1 (configuration not stated) | 78% (inactive)
COc1cccc(-n2cc(C(=O)Nc3ccccc3C(N)=O)c3ccccc3c2=O)c1 | 67% (inactive)
COc1ccccc1CNC(=O)CCn1c(=O)c2ccccc2n(CC(=O)Nc2ccc(C)cc2C)c1=O | 86% (inactive)
CC(CCc1ccccc1)NC(=O)CSc1n[nH]c(-c2ccccc2Cl)n1 (configuration not stated) | 54% (inactive)
CCC1CN(C(=O)NCc2ccc(C)cc2)c2cc(C)ccc2O1 (configuration not stated) | 54% (inactive)
CC(=O)c1cccc(NC(=O)c2nc(-c3ccccc3)n(-c3cccc(C)c3)n2)c1 | 64% (inactive)
Cc1ccc(OCc2n[nH]c(=S)n2C2CCCCC2)cc1 | 99% (inactive)
O=C1CC(c2nc(-c3cccc(Cl)c3)no2)CN1c1ccc2c(c1)OCCO2 (configuration not stated) | 144% (inactive)
Cc1ccc(C)c(NS(=O)(=O)c2ccc3oc(=O)c4ncn(C)c4c3c2)c1 | 82% (inactive)
CC(C)NC(=O)Cn1ncn2c(cc3cc(F)ccc32)c1=O | 82% (inactive)
COc1ccc(-c2nnc3n2N(C(C)=O)C(c2ccc(Cl)c(Cl)c2)=C(C(C)=O)S3)cc1 | 20% (active)
Cc1cccc(N2CCN(C(=O)C3CCN(S(=O)(=O)c4cn(C)cn4)CC3)CC2)c1C | 92% (inactive)
Cc1ccc(N2C(=O)CSC23C(=O)N(CC(=O)NCCc2ccccc2)c2ccccc23)cc1C (configuration not stated) | 95% (inactive)
CCOC(=O)c1c(-c2ccccc2)oc2ccc(N(C(C)=O)S(=O)(=O)c3ccccc3)cc12 | 60% (inactive)
CC1(C)CC(=O)c2cc(C(=O)Nc3ccc(Br)cc3)c(=O)[nH]c2C1 | 70% (inactive)
Cc1ccc(Cl)cc1NC(=O)c1cc(-c2ccc3c(c2)OCCO3)on1 | 34% (active)
COc1ccc(CNC(=O)C(OC(=O)c2ccc(Cl)nc2)c2ccccn2)cc1 (configuration not stated) | 104% (inactive)
CCOCN(C(=O)Cn1c(COC)nc2ccccc21)c1c(C)cccc1CC | 95% (inactive)
Cc1ccc(NS(=O)(=O)c2c(C)nc3sc(C)cn3c2=O)c(C)c1 | 83% (inactive)
Cc1cc(Br)ccc1NC(=O)CCNS(=O)(=O)c1cccc2nonc12 | 43% (active)
Cc1cc(=O)n2nc(N3CCC(C(=O)NCCCOC(C)C)CC3)sc2n1 | 100% (inactive)
Cc1ccc(NC(=S)N(Cc2ccco2)Cc2cc3cc(C)c(Cl)cc3[nH]c2=O)cc1 | 82% (inactive)
